Common to all, as to test: DAPPL (digital affinity profiling via proximity ligation, sequencing); 10 mM Tris-HCl pH 7.5, 50 mM NaCl, 1 mM DTT, 4% glycerol, room temperature, 30 min; GST-TFs on glutathione beads, 16-mer random dsDNA library, 0.1% formaldehyde crosslink after washing; high values mean tight binding
Common to all, as to details: protein: recombinant; tags: N-terminal GST; dsDNA, one strand shown

The target of one assay is T1, ELK1 (Homo sapiens, UniProt P19419 1-428).
T1 sequence: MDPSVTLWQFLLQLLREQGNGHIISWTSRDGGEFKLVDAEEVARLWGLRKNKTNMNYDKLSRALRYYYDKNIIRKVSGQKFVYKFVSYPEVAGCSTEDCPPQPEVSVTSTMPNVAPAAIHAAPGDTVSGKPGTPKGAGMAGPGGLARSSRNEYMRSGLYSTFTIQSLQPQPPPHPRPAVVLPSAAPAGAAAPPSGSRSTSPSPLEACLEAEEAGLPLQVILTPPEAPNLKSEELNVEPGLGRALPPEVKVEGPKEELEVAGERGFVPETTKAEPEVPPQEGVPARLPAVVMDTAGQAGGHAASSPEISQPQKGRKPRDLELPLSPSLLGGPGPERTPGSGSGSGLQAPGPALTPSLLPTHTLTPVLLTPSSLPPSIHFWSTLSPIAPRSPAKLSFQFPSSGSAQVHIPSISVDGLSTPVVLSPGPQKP
The gist of the method:
(§1)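 GST fusions of human transcription factors were expressed in yeast and captured with glutathione beads. Once given DNA barcodes and pooled alongside a tag-only sample, they were incubated for 30 min at room temperature with 200 nmole of a random double-stranded 16-mer DNA library in Tris/NaCl/DTT/glycerol buffer, then washed, crosslinked (0.1% formaldehyde), proximity-ligated, PCR-amplified and sequenced on an Illumina NextSeq500. The binding signal of each hexamer is its read frequency for a factor divided by its frequency for the tag-only sample.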

In the next assay the target is T2, GABPA (Homo sapiens, UniProt Q06546 1-454).
T2 sequence: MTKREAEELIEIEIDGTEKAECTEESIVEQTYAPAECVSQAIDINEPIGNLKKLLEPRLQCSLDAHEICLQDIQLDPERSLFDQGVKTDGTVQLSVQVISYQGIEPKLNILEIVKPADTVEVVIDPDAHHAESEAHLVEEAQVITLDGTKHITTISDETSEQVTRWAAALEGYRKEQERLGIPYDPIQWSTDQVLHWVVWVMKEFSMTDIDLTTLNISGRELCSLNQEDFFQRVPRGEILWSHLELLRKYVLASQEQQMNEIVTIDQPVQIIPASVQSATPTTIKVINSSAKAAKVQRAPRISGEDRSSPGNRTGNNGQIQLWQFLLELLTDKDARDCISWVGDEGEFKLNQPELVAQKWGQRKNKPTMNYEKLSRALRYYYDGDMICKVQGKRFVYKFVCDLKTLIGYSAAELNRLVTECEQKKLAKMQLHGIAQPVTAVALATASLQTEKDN
The gist of the method: as §1

Another assay has as its target T3, ERG (Homo sapiens, UniProt P11308 1-479).
T3 sequence: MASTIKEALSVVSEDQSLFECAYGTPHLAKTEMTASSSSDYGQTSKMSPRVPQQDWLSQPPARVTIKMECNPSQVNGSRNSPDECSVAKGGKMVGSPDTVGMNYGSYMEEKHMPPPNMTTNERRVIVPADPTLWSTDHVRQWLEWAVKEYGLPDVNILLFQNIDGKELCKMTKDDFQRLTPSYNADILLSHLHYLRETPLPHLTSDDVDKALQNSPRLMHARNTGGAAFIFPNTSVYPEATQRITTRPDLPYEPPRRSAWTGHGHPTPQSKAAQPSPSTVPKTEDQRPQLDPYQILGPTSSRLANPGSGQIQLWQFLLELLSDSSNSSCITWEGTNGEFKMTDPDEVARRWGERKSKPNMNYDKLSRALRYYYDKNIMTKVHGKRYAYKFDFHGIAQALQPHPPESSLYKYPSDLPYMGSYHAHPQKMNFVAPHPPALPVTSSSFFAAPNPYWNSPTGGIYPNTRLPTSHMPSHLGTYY
The gist of the method:
as §1

For another assay, the target named is ELF1 (Homo sapiens, UniProt P32519 1-619). The gist of the method: as §1
ELF1, sequence (P32519 whole entry): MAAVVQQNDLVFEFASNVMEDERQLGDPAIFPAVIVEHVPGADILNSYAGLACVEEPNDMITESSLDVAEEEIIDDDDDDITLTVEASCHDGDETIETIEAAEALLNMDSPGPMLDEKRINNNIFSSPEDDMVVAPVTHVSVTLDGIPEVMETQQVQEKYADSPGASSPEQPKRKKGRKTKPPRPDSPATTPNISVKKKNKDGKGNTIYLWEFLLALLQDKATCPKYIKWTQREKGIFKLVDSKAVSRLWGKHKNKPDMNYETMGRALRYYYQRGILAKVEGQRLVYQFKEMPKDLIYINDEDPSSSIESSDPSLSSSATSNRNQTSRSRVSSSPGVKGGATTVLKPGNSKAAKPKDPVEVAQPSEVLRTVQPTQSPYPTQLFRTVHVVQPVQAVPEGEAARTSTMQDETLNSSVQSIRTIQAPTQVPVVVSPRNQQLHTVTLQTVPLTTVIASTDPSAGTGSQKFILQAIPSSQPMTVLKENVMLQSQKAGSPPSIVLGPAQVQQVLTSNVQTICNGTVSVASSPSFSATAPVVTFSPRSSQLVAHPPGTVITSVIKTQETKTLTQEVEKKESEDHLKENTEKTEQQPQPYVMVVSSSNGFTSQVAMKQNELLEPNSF
The target of a further assay is T4, EHF (Homo sapiens, UniProt Q9NZC4 1-300).
T4 sequence: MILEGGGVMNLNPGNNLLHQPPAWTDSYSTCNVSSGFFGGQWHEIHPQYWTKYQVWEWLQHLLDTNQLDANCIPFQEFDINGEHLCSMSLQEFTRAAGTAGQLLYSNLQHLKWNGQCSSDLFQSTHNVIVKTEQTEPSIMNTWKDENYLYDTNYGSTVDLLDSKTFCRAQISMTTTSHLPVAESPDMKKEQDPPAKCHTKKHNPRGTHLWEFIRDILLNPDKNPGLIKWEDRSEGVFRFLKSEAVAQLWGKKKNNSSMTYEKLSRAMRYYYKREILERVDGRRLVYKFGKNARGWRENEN
The gist of the method:
as §1

For a further assay, the target named is SPIB (Homo sapiens, UniProt Q01892 1-262). The gist of the method:
as §1

The next assay has as its target T5, FEV (Homo sapiens, UniProt Q99581 1-238).
T5 sequence: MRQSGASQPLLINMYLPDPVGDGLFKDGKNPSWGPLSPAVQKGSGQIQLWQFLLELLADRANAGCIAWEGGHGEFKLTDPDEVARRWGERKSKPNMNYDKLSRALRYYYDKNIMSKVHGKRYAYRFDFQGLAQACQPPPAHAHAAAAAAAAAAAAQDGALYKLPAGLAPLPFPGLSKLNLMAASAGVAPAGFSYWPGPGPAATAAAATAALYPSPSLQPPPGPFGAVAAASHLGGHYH
The gist of the method: as §1

The target in another assay is ETV5 (Homo sapiens, UniProt P41161 1-510). The gist of the method:
as §1

In another assay the target is ELF4 (Homo sapiens, UniProt Q99607 1-663). The gist of the method: as §1
ELF4, sequence (Q99607 whole entry): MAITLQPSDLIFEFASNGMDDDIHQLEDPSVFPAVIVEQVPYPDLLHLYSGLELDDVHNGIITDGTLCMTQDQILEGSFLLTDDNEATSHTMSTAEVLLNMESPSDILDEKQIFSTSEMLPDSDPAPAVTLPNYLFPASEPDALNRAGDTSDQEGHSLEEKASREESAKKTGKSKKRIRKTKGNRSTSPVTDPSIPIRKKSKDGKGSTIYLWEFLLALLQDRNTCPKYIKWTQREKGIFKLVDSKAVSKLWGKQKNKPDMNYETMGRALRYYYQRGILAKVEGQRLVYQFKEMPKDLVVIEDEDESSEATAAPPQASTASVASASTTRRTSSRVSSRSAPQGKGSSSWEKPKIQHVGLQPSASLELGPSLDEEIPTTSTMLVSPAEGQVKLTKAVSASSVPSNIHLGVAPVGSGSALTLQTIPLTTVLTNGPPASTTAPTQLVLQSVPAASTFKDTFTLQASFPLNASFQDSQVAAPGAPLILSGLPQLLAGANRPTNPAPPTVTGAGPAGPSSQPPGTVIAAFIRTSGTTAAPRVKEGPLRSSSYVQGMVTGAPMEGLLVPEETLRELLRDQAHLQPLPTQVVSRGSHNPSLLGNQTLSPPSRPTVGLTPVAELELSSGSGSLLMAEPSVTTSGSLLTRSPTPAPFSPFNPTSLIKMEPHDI
In another assay the target is T6, ELK4 (Homo sapiens, UniProt P28324-2 1-405).
T6 sequence: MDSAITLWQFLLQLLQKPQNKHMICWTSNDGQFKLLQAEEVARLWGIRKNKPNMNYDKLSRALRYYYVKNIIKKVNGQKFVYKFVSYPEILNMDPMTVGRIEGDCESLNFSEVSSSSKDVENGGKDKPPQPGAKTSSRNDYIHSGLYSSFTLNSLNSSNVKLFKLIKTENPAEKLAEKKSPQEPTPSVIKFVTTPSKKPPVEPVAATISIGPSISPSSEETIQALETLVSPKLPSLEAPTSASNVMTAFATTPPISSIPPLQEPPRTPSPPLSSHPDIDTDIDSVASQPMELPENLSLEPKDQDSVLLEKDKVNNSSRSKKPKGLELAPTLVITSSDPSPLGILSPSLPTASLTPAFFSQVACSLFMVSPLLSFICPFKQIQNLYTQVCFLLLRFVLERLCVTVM
The gist of the method: as §1

Another assay deals with T7, ETV2 (Homo sapiens, UniProt O00321 1-342).
T7 sequence: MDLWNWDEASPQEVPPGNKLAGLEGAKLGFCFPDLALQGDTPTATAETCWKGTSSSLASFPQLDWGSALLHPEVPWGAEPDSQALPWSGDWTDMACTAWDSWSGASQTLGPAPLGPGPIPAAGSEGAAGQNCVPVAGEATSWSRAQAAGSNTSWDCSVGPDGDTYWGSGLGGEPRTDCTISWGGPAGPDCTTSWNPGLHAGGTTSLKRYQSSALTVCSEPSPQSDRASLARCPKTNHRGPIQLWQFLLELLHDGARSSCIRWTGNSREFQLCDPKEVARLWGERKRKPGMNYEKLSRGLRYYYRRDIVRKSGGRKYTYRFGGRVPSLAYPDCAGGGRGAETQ
The gist of the method: as §1

A further assay addresses T8, ELF3 (Homo sapiens, UniProt P78545 1-371).
T8 sequence: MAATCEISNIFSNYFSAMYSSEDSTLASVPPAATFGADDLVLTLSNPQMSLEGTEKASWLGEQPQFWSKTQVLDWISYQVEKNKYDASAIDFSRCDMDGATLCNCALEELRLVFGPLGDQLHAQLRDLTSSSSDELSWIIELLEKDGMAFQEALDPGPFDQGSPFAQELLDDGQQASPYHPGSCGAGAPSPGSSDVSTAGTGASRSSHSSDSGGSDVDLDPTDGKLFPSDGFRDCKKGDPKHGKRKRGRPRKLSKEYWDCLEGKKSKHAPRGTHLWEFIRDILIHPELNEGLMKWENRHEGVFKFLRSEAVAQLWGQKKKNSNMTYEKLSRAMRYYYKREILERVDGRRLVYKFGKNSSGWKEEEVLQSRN
The gist of the method:
as §1

In the next assay the target is T9, ERF (Homo sapiens, UniProt P50548 1-548).
T9 sequence: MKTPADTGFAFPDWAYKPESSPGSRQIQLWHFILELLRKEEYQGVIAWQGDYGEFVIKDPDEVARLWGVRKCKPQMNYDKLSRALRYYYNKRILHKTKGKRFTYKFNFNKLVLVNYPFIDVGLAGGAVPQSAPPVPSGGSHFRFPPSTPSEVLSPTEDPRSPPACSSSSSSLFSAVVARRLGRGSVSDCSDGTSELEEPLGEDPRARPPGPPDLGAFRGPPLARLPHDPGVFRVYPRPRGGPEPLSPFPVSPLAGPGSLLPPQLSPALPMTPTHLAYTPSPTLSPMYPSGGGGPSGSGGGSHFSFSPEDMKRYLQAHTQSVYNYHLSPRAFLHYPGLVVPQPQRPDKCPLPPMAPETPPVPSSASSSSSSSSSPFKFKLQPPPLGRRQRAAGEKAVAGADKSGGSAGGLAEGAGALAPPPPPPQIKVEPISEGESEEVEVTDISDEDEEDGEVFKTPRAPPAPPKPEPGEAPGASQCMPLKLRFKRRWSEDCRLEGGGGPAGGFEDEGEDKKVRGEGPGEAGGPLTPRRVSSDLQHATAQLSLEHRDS
The gist of the method: as §1

Another assay addresses T10, ETV3L (Homo sapiens, UniProt Q6ZN32 1-361).
T10 sequence: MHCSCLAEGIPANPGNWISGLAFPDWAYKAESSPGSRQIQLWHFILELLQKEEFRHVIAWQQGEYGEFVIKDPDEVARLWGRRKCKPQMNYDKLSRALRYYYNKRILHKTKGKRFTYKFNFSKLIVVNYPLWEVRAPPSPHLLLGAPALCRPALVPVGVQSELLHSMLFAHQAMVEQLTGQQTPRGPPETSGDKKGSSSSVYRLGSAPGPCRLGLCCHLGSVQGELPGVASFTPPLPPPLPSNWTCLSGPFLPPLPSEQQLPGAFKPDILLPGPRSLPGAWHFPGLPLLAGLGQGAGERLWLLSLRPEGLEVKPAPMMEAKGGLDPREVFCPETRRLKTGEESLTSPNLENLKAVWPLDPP
The gist of the method:
as §1

A further assay concerns the target T11, ETS2 (Homo sapiens, UniProt P15036 1-469).
T11 sequence: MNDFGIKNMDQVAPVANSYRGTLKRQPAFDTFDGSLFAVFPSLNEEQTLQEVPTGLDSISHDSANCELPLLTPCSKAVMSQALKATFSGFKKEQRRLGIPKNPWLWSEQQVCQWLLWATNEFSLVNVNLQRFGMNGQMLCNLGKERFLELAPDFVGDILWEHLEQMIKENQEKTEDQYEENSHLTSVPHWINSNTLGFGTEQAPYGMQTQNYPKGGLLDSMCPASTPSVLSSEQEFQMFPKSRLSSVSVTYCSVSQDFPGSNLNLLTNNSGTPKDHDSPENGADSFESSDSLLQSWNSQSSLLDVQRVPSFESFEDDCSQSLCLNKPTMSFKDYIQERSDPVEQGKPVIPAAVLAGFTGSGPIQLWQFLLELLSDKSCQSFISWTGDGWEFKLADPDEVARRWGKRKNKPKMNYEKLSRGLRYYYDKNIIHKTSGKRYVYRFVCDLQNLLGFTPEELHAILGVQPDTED
The gist of the method: as §1

The target in the next assay is T12, ETV3 (Homo sapiens, UniProt P41162-2 1-143).
T12 sequence: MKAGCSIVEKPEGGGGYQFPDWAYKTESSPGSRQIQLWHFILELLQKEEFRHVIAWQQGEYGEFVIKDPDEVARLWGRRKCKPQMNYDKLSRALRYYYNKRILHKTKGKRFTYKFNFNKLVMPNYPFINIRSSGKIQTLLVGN
The gist of the method:
as §1

In the next assay the target is ETV6 (Homo sapiens, UniProt P41212 1-452). The gist of the method: as §1
ETV6, sequence (P41212 whole entry): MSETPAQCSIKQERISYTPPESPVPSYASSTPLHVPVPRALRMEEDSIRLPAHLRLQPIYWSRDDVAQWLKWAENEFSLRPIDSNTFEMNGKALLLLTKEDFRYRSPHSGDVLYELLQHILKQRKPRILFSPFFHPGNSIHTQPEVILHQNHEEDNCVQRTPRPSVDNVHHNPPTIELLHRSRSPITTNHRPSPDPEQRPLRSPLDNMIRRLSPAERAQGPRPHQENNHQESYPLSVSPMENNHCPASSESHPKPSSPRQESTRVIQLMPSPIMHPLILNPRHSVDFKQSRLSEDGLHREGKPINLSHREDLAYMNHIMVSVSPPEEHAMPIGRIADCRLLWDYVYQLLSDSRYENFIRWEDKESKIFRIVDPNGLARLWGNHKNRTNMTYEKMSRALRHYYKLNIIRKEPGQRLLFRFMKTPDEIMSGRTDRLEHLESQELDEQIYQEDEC

The text below walks through data of paper PMC7862700, “An all-to-all approach to the identification of sequence-specific readers for epigenetic DNA modifications on cytosine”.

SPIB, sequence (Q01892 whole entry): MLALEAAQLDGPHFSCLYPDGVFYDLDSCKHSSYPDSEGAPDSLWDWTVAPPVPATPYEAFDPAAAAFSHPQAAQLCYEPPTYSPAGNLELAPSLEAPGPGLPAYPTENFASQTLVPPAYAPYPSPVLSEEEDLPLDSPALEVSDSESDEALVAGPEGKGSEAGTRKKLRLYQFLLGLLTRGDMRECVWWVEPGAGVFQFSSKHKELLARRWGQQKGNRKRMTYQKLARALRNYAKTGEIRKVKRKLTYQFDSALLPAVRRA
ETV5, sequence (P41161 whole entry): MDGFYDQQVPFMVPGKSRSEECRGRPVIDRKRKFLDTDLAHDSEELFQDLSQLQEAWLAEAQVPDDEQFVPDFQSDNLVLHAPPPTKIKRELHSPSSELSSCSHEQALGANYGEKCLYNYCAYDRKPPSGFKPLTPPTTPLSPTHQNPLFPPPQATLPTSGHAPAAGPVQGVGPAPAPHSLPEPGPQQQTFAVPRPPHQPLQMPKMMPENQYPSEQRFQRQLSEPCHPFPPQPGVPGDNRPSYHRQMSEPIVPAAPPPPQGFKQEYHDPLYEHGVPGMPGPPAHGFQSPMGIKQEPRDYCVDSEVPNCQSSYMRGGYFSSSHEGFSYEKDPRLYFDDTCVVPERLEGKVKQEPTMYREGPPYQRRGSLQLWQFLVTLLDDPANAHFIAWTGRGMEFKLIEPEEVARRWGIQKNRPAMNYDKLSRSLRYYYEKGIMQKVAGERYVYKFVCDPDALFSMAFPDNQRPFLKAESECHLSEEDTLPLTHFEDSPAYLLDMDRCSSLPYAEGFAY

With AGCGCC, the binding signal was 1.06 fold enrichment (6-mer frequency, TF over GST control) with ELK1; 1.07 fold enrichment (6-mer frequency, TF over GST control) with GABPA; 1.05 fold enrichment (6-mer frequency, TF over GST control) in the assay with ERG; 1.13 fold enrichment (6-mer frequency, TF over GST control) with ELF1; 1.13 fold enrichment (6-mer frequency, TF over GST control) with EHF; 1.1 fold enrichment (6-mer frequency, TF over GST control) with SPIB. In addition, the binding signal was 1.19 fold enrichment (6-mer frequency, TF over GST control) with FEV; 1.04 fold enrichment (6-mer frequency, TF over GST control) in the assay with ETV5; 1.09 fold enrichment (6-mer frequency, TF over GST control) with ELF4; 1.11 fold enrichment (6-mer frequency, TF over GST control) with ELK4; 1.09 fold enrichment (6-mer frequency, TF over GST control) in the assay with ETV2; 1.09 fold enrichment (6-mer frequency, TF over GST control) with ELF3. Further, the binding signal with ERF was 1.05 fold enrichment (6-mer frequency, TF over GST control); in the assay with ETV3L, 1.07 fold enrichment (6-mer frequency, TF over GST control); with ETS2 it was 1.06 fold enrichment (6-mer frequency, TF over GST control); in the assay with ETV3, 1.14 fold enrichment (6-mer frequency, TF over GST control); with ETV6 it was 1.16 fold enrichment (6-mer frequency, TF over GST control).
